Hits are enriched below; roughly 19% of the tested compounds scored in any of these assays.
Giardia killer = Small Molecules that selectively kill Giardia lamblia: qHTS | Giardia lamblia trophozoite viability | activity change, % at 7.66 µM, hits read low | 0.15% of 340,000 active; in the data active = activity change below about -80%; inconclusive = between about -30% and that limit;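 also: parasites exposed to compound for two days anaerobically before the ATP read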
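Giardia lamblia trophozoites (100 cells/well) were incubated with compounds for 48 h at 37 deg C under anaerobic conditions. Viability was read as ATP content by one-step luminescence after 15-30 min at room temperature.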
TDP1 block = qHTS Assay for Inhibitors of Tyrosyl-DNA Phosphodiesterase (TDP1). Tyrosyl-DNA phosphodiesterase 1 (Homo sapiens), Q9NUW8. recombinant TDP1, AlphaScreen DNA substrate cleavage. Potency, µM (doses to about 130 µM), usual class: inhibitors. 0.28% of 350,000 active. AID 485290, 2010; also: nearly all actives have a fitted effect of over 40% in size
Target sequence (Q9NUW8 whole entry, looked up): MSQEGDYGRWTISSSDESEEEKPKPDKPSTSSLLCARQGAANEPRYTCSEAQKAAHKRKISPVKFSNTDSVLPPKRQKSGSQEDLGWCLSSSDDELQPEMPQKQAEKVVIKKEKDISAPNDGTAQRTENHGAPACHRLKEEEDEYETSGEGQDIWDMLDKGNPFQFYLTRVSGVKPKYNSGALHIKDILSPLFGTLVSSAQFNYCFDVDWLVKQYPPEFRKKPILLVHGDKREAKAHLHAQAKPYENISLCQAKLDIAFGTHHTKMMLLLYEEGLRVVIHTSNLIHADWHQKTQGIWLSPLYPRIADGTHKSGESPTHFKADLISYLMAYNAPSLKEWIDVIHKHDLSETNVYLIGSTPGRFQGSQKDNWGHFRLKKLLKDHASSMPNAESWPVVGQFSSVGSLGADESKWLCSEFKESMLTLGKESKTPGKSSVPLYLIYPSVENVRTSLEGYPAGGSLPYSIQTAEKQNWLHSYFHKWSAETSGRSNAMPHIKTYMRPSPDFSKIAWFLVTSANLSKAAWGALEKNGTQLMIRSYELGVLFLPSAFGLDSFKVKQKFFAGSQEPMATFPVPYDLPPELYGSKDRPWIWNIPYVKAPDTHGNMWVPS
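Steps: enzyme plus compound, 15 min RT; add biotin/phosphotyrosine-FITC oligonucleotide (15 nM final), react 5 min; add donor/acceptor beads (10 ug/ml final), 10 min; read AlphaScreen. Tdp1 at 1 nM final.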
TDP1 cell CPT = qHTS for Inhibitors of human tyrosyl-DNA phosphodiesterase 1 (TDP1): qHTS in cells in presence of CPT; chicken DT40 Tdp1-/-;hTDP1 cells + 20 nM CPT, ATP luminescence, 48 h; Potency, µM (doses to about 46.2 µM), most hits filed as inhibitors; 12% of 420,000 active; also: nearly all actives have a fitted effect of over 55% in size
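Chicken DT40 Tdp1-/- cells stably complemented with human TDP1 were seeded at 400 cells/well in medium containing 20 nM camptothecin, exposed to pin-transferred compounds, and grown at 37 °C for at least 48 hr. Viability was read as ATP luminescence.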
IL1B secr inh = qHTS for Inhibitors of Inflammasome Signaling: IL-1-beta AlphaLISA Primary Screen; AID 743279, 2014; 4.7% of 360,000 active; THP-1 LPS/ATP IL-1B secretion, AlphaLISA, 16 h; stronger effect = lower value; activity change, % at 57.5 µM; in the data active = activity change below about -50%; inconclusive = mostly about -30% to -49%
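Secreted IL-1B measured by AlphaLISA bead assay after 16 h compound exposure of THP-1 cells; compounds (final up to 57.5 uM) added 1 h before LPS (250 ng/mL) and ATP (1.25 mM) stimulation; lower signal means less secretion.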
ELG1 DNA repair = qHTS screen for small molecules that inhibit ELG1-dependent DNA repair in human embryonic kidney (HEK293T) cells expressing luciferase-tagged ELG1 | HEK293T ELG1-luciferase reporter, luminescence, 16 h; DNA damage induced by 5-fluorouridine | Potency, µM (titrated, usually from 46.1 µM), usual class: inhibitors | 2.3% of 330,000 active; also: nearly all actives have a fitted effect of over 55% in size
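Quantitative HTS, concentration-response format. 2,000 cells/well co-treated with 5-fluorouridine and compound, 16 hr in 5% CO2 at 37 °C; ONE-Glo luminescence read after 30 min.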
TDP1 cell noCPT = qHTS for Inhibitors of human tyrosyl-DNA phosphodiesterase 1 (TDP1): qHTS in cells in absence of CPT; DT40 Tdp1-/- hTDP1 cells, no CPT, ATP luminescence, 48 h; Potency, µM (titrated, usually from 46.2 µM), most hits filed as inhibitors; 15% of 420,000 active; AID 686978, 2013; also: nearly all actives have a fitted effect of over 55% in size
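Growth kinetics read by CellTiter-Glo luminescence after ≥48 hr at 37 °C. Cells: DT40 Tdp1-/- stably carrying human TDP1, 400 per well, compound exposure in the absence of CPT (DMSO vehicle).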
Of the large screens only hits and unclear results are named; the others gave an inactive call. Unless noted, calls follow the shape of the dose curve; as a rule, active = well fitted curve in the direction sought with a large enough effect; inconclusive = small, poorly fitted or top-dose-only effect, or another doubt; inactive = no such curve, though single readings can be large; an effect the other way counts as inactive or inconclusive.

Nc1ccc(Nc2nc3ccccc3[nH]2)cc1	IL1B secr inh inconclusive
CC(=O)c1cccc(NC(=O)[C@H](Cc2ccccc2)N2Cc3ccccc3C2=O)c1	TDP1 cell noCPT inconclusive (no result: Giardia killer, IL1B secr inh, ELG1 DNA repair)
CCOC(=O)N1CCC(NC(=O)c2cc(S(=O)(=O)N3CCc4ccccc43)cn2C)CC1	ELG1 DNA repair inconclusive
CCNC(=O)c1cc2c(c(-c3cccc(-c4ccccc4F)c3)n1)[C@@H](CCO)N(C(=O)CC)C2	TDP1 cell CPT inconclusive, TDP1 cell noCPT inconclusive (no result: Giardia killer, TDP1 block, ELG1 DNA repair)
COc1ccc(/C(N)=N/OC(=O)C2CCC(=O)N2S(=O)(=O)c2ccc(C)cc2)cc1OC (stereo unspecified)	TDP1 cell noCPT inconclusive
Cc1cc(C)c(NC(=O)c2ccc(CNS(=O)(=O)c3cc(C(F)(F)F)ccc3Cl)cc2)c(C)c1	TDP1 cell CPT 21µM, TDP1 cell noCPT 16µM
CCc1ccccc1NC(=S)NCCSc1ccc(Cl)cc1	TDP1 cell CPT inconclusive, IL1B secr inh -98, ELG1 DNA repair inconclusive, TDP1 cell noCPT inconclusive
Cc1c(Cl)cccc1NC(=O)CSc1ncc(S(=O)(=O)c2ccc(C(C)C)cc2)c(=O)[nH]1	none (no result: Giardia killer, TDP1 cell CPT, IL1B secr inh, ELG1 DNA repair, TDP1 cell noCPT)
COc1ccc(-c2onc(C)c2-c2ccc(C(=O)OC(C)C)o2)c(O)c1	TDP1 cell CPT 20.6µM, IL1B secr inh inconclusive, ELG1 DNA repair 23.1µM, TDP1 cell noCPT 16.4µM
O=C(O)c1cccc(NC(=O)c2cccc(S(=O)(=O)N3CCCCC3)c2)c1	ELG1 DNA repair inconclusive
Cc1ccc(S(=O)(=O)NCc2ccc(C(=O)N3CCc4ccccc4C3)cc2)cc1	Giardia killer inconclusive, TDP1 cell CPT inconclusive, ELG1 DNA repair inconclusive, TDP1 cell noCPT 29µM
O=C(CN1CCCC1)N1c2ccccc2Sc2ccccc21	none
CCOc1cc(/C=N/N2CCOCC2)ccc1OCc1ccc(C(=O)OC)o1	none
Cc1cccc(NC(=O)CSc2nc3sc(C)cc3c(=O)n2C)c1	TDP1 cell CPT inconclusive, TDP1 cell noCPT 23µM (no result: TDP1 block, ELG1 DNA repair)
CN(C(=O)COC(=O)c1cc([N+](=O)[O-])ccc1N1CCOCC1)C1CCCCC1	TDP1 cell noCPT inconclusive (no result: Giardia killer, TDP1 block, ELG1 DNA repair)
CCn1cc2nc(SCc3cc(C)ccc3C)n(CCc3ccccc3)c(=O)c2n1	TDP1 cell CPT 21µM, TDP1 cell noCPT 18µM (no result: Giardia killer, IL1B secr inh, ELG1 DNA repair)
COc1cc(C(=O)NC2CCN(Cc3ccccc3)CC2)cc(Cl)c1OC	TDP1 cell CPT inconclusive, TDP1 cell noCPT inconclusive (no result: TDP1 block)
CC(C)(C)C(=O)c1c(N)[nH]c(C(=O)c2ccccc2)c1-c1ccc(C(F)(F)F)cc1	TDP1 cell CPT inconclusive, TDP1 cell noCPT 23.1µM (no result: Giardia killer, TDP1 block, ELG1 DNA repair)
Cc1ccc(-n2ncc(C(=O)NCc3ccco3)c2C2CCN(C(=O)OC(C)(C)C)CC2)cc1	TDP1 cell CPT 18µM, TDP1 cell noCPT 18µM (no result: Giardia killer, IL1B secr inh, ELG1 DNA repair)
Cc1cccc(/C=C/c2onc(C)c2S(=O)(=O)N2CCC(C(=O)N3CCCCCC3)CC2)c1	TDP1 cell CPT inconclusive, IL1B secr inh inconclusive, ELG1 DNA repair inconclusive, TDP1 cell noCPT 23.1µM
